# Most compounds without a hit are left out; they make up all but 3.5% or so of the library.
# MITF primary: MITF inhibitors, primary screen, biochemical, AlphaScreen, human; AlphaScreen MITF homodimerization, bead proximity signal; hit rate 0.91% among 650,000; inhibition, % at 2.6 µM; Microphthalmia-associated transcription factor (Homo sapiens), O75030; in the data active = inhibition above about 50%
# Target sequence (O75030 whole entry, looked up): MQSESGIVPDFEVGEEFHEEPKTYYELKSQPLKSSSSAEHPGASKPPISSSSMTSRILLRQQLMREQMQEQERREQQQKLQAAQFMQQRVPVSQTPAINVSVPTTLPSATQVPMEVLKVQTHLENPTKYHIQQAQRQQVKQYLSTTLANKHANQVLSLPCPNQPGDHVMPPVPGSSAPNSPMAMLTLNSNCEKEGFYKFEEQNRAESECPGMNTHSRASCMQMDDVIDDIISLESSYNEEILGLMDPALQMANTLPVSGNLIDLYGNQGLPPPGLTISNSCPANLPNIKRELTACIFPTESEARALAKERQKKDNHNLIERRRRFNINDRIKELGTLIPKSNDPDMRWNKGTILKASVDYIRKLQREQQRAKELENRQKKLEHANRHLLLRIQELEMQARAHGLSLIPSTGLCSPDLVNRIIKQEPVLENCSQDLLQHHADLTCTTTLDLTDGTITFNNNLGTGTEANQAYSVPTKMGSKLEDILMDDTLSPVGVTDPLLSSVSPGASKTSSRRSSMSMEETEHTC
# TEAD-YAP inh: TEAD-YAP interaction inhibition, primary screen, TEAD-YAP interaction inhibitor project, luminescence, HEK-TIYL cells; TEAD-Gal4/YAP UAS-luciferase luminescence; AID 1259422, 2018; inhibition, % at 9.12 µM; hit rate 1.4% among 640,000; in the data active = inhibition above about 32%
# GPR151 activ: activators of human GPR151, primary screen, cell-based, PathHunter beta-arrestin, luminescence. G-protein coupled receptor 151 (Homo sapiens), Q8TDV0. PathHunter beta-arrestin GPR151 cells. activation, % at 11.2 µM. hit rate 1% among 650,000. AID 1508602, 2020; in the data active = activation above about 4.9%
# FBW7 activator: FBW7 E3 ligase activators, primary screen, biochemical, AlphaScreen, human | F-box/WD repeat-containing protein 7 (Homo sapiens), Q969H0 | AID 1259310, 2017 | hit rate 0.13% among 650,000 | normalized activity (activation), % at 26.1 µM | AlphaScreen FBW7–phospho-cyclin E peptide binding, activator screen; in the data active = normalized activity above about 1.9%;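 note: purified mutant Fbw7 with reduced substrate affinity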
# GPR151 confirm: GPR151 activators, triplicate retest, confirmation, cell-based, PathHunter beta-arrestin, luminescence; shares compounds with GPR151 activ; GPR151 PathHunter beta-arrestin cells, 90 min; % of EA-reagent control over plate median; activation, % at 11.2 µM; 6,700 tested, under 10 active; AID 1508609, 2020;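 active = mean percent activation across replicates above the confirmation screen cutoff of 4.91%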
# GPR119 counter: GPR119 activators in beta-arrestin cells, counter-screen for GPR151 activator project, cell-based, PathHunter beta-arrestin, luminescence, triplicate; shares compounds with GPR151 activ; 90 min; 0 = compound-well median, 100 = enzyme-acceptor control; activation, % at 11.2 µM; hit rate 0.3% among 6,700; AID 1508611, 2020;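 active = mean percent activation in the counterscreen above 29.09%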;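 note: counterscreen on off-target GPR119 to flag nonselective hits from the GPR151 activator screen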
# Hits are given with their value; . = inactive; / = no result given.
SMILES,MITF primary,TEAD-YAP inh,GPR151 activ,FBW7 activator,GPR151 confirm,GPR119 counter
COc1ccccc1N1CCN(S(=O)(=O)CCNC(=O)c2ccc(F)cc2)CC1,.,.,.,.,/,/
O=C(c1coc(=O)c2ccccc12)N1CCN(c2ccccc2F)CC1,.,.,.,.,/,/
Clc1cccc(Cl)c1Cn1c(-c2cncs2)nc2ccccc21,.,.,.,.,/,/
C=CCOC(=O)C1C(c2cccc(Br)c2)c2c([nH][nH]c2=O)CC1(C)O (centres undefined),.,.,6.0,.,.,.
O=C(Nc1ccc2oc(=O)ccc2c1)c1ccc([N+](=O)[O-])cc1Cl,.,.,9.0,.,.,.
CCCCn1c(SCC(=O)c2ccccc2F)nc2c1c(=O)n(C)c(=O)n2C,.,.,.,.,/,/
CCOc1ccc(-c2nnn(CC(C)=O)n2)cc1OCC,.,.,.,.,/,/
COc1cccc(/C=C/C(=O)Nc2ccc3nc(N4CCCCC4)cc(C)c3c2)c1OC,.,.,5.4,.,.,.
CCCN(CCC)S(=O)(=O)c1ccc(NS(=O)(=O)c2ccc(F)cc2)cc1,.,.,6.1,.,.,.
COc1ccc(C(=O)NC2CC2)cc1OC1CCN(C2CCC2)CC1,.,.,7.0,.,.,.
O=C(N/N=C/c1cccnc1)c1ccccc1OCc1ccccc1,.,.,.,.,/,/
O=C(Cc1ccc(Br)cc1)c1ccc(O)cc1O,.,.,.,.,/,/
O=C(O)C1CSC(c2ccsc2)N1 (centres undefined),.,.,5.3,.,.,.
O=c1[nH]c(O)c(C=Nc2ccc(F)c(F)c2)c(=O)[nH]1,.,.,13,.,.,.
COc1ccc(-n2nnc3c(N4CCN(C(=O)CC5CCCCC5)CC4)ncnc32)cc1,.,.,.,.,/,/
COc1cccc(C2=N/C(=C\c3cccc(Cl)c3)C(=O)O2)c1,.,.,.,.,/,/
COc1ccc(Cn2nccc2N)cc1OC,.,.,14,.,.,.
CCCCOc1ccc(-c2cc(C(=O)OC)c3ccccc3n2)cc1,.,.,7.5,.,.,.
O=C(CNCCCN1CCOCC1)Nc1ccccc1,.,.,.,.,/,/
CC(=O)Nc1ccc(N2C(=O)/C(=C\c3cccs3)SC2=S)cc1,.,.,.,.,/,/
O=C1CCCN1CCCNc1nc(Nc2ccc(N3CCOCC3)cc2)c2ncn(-c3ccccc3)c2n1,.,.,.,.,/,/
Cc1cc(NS(=O)(=O)c2ccc3c(c2)OCCN3C)ccc1Br,.,.,9.0,.,.,.
C=C(C)CN(CC)Cc1nc(-c2ccccn2)no1,.,.,14.4,.,.,.
Cc1ccc(Oc2nc3ccccn3c(=O)c2/C=C(\C#N)C(=O)N2CCOCC2)cc1,.,.,4.9,.,.,.
Cc1cc(C(=O)COC(=O)c2cccc(S(=O)(=O)N(C)C)c2)c(C)n1CC1CCCO1 (centres undefined),.,.,.,.,/,/
SMILES,MITF primary,TEAD-YAP inh,GPR151 activ,FBW7 activator,GPR151 confirm,GPR119 counter
CCCn1cc(NC(=O)c2cc3ccccc3o2)cn1,.,.,.,.,/,/
Cc1csc(NC(=O)CN(C)S(=O)(=O)c2ccc3c(c2)CCC(=O)N3)n1,.,.,.,.,/,/
O=C1c2ccccc2C(=O)C1(Nc1ccc(Br)cc1)c1ccccc1,.,.,6.9,.,.,.
CC(=O)Nc1ncc(Cc2ccc(Cl)cc2)s1,.,.,.,.,/,/
CCCCN1C(=O)SC(Nc2ccc(F)cc2)C1=O (centres undefined),.,.,8.2,.,.,.
CC[C@H](C)[C@@H]1NC(=O)[C@@H]2C[C@H](NCc3ccc(C)c(F)c3)CN2C1=O,.,.,.,.,/,/
O=C(N/N=C/c1cccc(Br)c1)C1CC(=O)N(c2ccccc2)C1 (centres undefined),.,.,5.3,2.8,.,.
COc1ccccc1CNC(=O)CCc1cn(C)c2ccccc12,.,.,5.9,.,.,.
O=C(CN1C(=O)COc2cc(S(=O)(=O)N3CCCC3)ccc21)NC1CCCCCCC1,.,.,7.1,.,.,.

# High-throughput results (PubChem)
